Measurements reported in PubChem BioAssay (EPA / NIEHS).
Several values for one entry are separate records, joined by “and”; a condition that tells them apart may be missing. Equal entries are not always repeated. Some structures have more than one record in an assay (separate samples or runs), and their calls can disagree. Activity calls are given as the source filed them. Rule for the calls: active = hit-call score of the fitted dose curve at least 0.9, where 1 is the maximum; inactive = score below 0.9.

What was measured:
[1] = BSK_CASM3C_SRB: Viability Assessment in the BioMAP Diversity Plus: CASM3C Assay (AID 2283050); details: primary human coronary artery smooth muscle cells;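 note: total protein by SRB staining as cytotoxicity measure in parallel cultures; cells exposed to compound for 24 h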
[2] = read-out: Thrombomodulin, THBD (gene 7056); assay: BSK_CASM3C_Thrombomodulin: BioMAP Diversity Plus: CASM3C Assay for Thrombomodulin Biomarker Activity (AID 2283051); details: primary human coronary artery smooth muscle cells; actives raise or lower the signal;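 note: thrombomodulin protein level measured by ELISA 24 h after dosing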
[3] = read-out: Tissue Factor, F3 (gene 2152); assay: BSK_CASM3C_TissueFactor: BioMAP Diversity Plus: CASM3C Assay for Tissue Factor Biomarker Activity (AID 2283052); details: primary human coronary artery smooth muscle cells; actives raise or lower the signal;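 note: cell surface tissue factor protein level read by ELISA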
[4] = read-out: Interferon-gamma inducible Protein 10 (IP10), CXCL10 (gene 3627); assay: BSK_hDFCGF_IP10: BioMAP Diversity Plus: hDFCGF Assay for Interferon-gamma inducible Protein 10 (IP10) Biomarker Activity (AID 2283053); details: primary human foreskin fibroblasts; actives raise or lower the signal
Summary of the method: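 IP-10 levels, quantified by ELISA, are taken from human foreskin fibroblast cultures 24 h after chemical treatment, with DMSO serving as negative control and baseline for bidirectional analysis.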

[5] = read-out: Urokinase-type plasminogen activator receptor (uPAR), PLAUR (gene 5329); assay: BSK_CASM3C_uPAR: BioMAP Diversity Plus: CASM3C Assay for Urokinase-type plasminogen activator receptor (uPAR) Biomarker Activity (AID 2283054); details: primary human coronary artery smooth muscle cells; actives raise or lower the signal;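 note: cell-surface uPAR protein level quantified by ELISA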
[6] = read-out: Vascular cell adhesion molecule 1 (VCAM1), VCAM1 (gene 7412); assay: BSK_CASM3C_VCAM1: BioMAP Diversity Plus: CASM3C Assay for Vascular cell adhesion molecule 1 (VCAM1) Biomarker Activity (AID 2283055); details: primary human coronary artery smooth muscle cells; actives raise or lower the signal;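 note: VCAM-1 protein level quantified by ELISA on the cells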
[7] = read-out: Collagen III, COL3A1 (gene 1281); assay: BSK_hDFCGF_CollagenIII: BioMAP Diversity Plus: hDFCGF Assay for Collagen III Biomarker Activity (AID 2283056); details: primary human foreskin fibroblasts; actives raise or lower the signal
Summary of the method: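 ELISA read-out of collagen III from human skin fibroblast cultures sampled 24 h post-dosing. Values were derived by bidirectional fitting relative to the DMSO vehicle control.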

[8] = read-out: Epidermal growth factor receptor (EGFR), EGFR (gene 1956); assay: BSK_hDFCGF_EGFR: BioMAP Diversity Plus: hDFCGF Assay for Epidermal growth factor receptor (EGFR) Biomarker Activity (AID 2283057); details: primary human foreskin fibroblasts; actives raise or lower the signal
Summary of the method: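 Measured by ELISA: EGFR levels on primary human foreskin fibroblasts 24 h after chemical treatment, analysed relative to DMSO with bidirectional fitting.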

[9] = read-out: Interleukin-8 (IL8), CXCL8 (gene 3576); assay: BSK_hDFCGF_IL8: BioMAP Diversity Plus: hDFCGF Assay for Interleukin-8 (IL8) Biomarker Activity (AID 2283058); details: primary human foreskin fibroblasts; actives raise or lower the signal
Summary of the method: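 Cells used are human skin primary fibroblasts. Chemical is added, cultures run 24 h, then IL-8 is quantified by ELISA, and gain or loss versus DMSO control is fitted in both directions.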

[10] = BSK_hDFCGF_Proliferation: Cell Proliferation Assessment in the BioMAP Diversity Plus: hDFCGF Assay (AID 2283059); details: primary human foreskin fibroblasts;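 note: curves fitted for both rise and fall of signal versus DMSO baseline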
Summary of the method: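 Sub-confluent human foreskin fibroblast cultures receive test chemical […]. Relative cell number is quantified by sulforhodamine B staining (0.1%, after 10% TCA fixation) at 560 nm, with bidirectional fitting referenced to DMSO.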

Measured: AC50

CC(Cc1ccc(OCC(=O)O)cc1)NCC(O)c1csc(C(F)(F)F)n1 (configuration not stated)
inactive: [1] | [2] | [3] | [4] | [5] | [6] | [7] | [8] | [9] | [10]

CC(O)C(F)(F)C(F)(F)F (configuration not stated)
active: [2] 3.08 µM
inactive: [1] | [2] | [3] | [4] | [5] | [6] | [7] | [8] | [9] | [10]

ClC(Cl)c1ccccc1
inactive: [1] | [2] | [3] | [4] | [5] | [6] | [7] | [8] | [10]

Cc1ccc(N)cc1N
inactive: [1] | [2] | [3] | [4] | [5] | [6] | [7] | [8] | [9] | [10]

CCCCC(CC)COP(=O)(Oc1ccccc1)Oc1ccccc1 (configuration not stated)
inactive: [2] | [3] | [5] | [6] | [8]
active: [1] 20 µM | [4] 4.03 µM | [7] 2.39 µM | [9] 11.9 µM | [10] 6.04 µM

OCC1CO1 (configuration not stated)
inactive: [1] | [2] | [3] | [4] | [5] | [6] | [7] | [8] | [9] | [10]

FC(F)(F)C(F)(C(F)(F)F)C(F)(F)C(F)(F)CC1CO1 (configuration not stated)
inactive: [1] | [2] | [3] | [4] | [5] | [6] | [7] | [8] | [9] | [10]

Nc1ccc(Cl)cc1
active: [10] 7.71 µM
inactive: [1] | [2] | [3] | [4] | [5] | [6] | [7] | [8] | [9]

O=C(O)C(F)(F)C(F)(F)C(=O)O
inactive: [1] | [2] | [3] | [4] | [5] | [6] | [7] | [9] | [10]
active: [4] 17.2 µM | [10] 0.22 µM

Cc1ccc(O)cc1C
inactive: [1] | [2] | [3] | [4] | [5] | [6] | [7] | [8] | [9] | [10]

CC(C)Nc1ccc(Nc2ccccc2)cc1
inactive: [8]
active: [1] 26.3 µM | [2] 36.6 µM | [3] 13.4 µM | [4] 5.88 µM | [5] 32.9 µM | [6] 27.5 µM | [7] 8.09 µM | [9] 14 µM | [10] 0.464 µM

OCC(F)(F)OC(F)(F)C(F)(F)OC(F)(F)C(F)(F)OC(F)(F)F
inactive: [2] | [3] | [4] | [5] | [6] | [7]
active: [1] 32.9 µM and 44.3 µM | [6] 30 µM | [10] 11.6 µM and 15.8 µM

NC(=O)C(F)(F)C(F)(F)F
inactive: [1] | [2] | [3] | [4] | [5] | [6] | [7] | [8] | [9] | [10]

CCCCCCCc1ccc(O)cc1
active: [1] 39 µM | [4] 22.6 µM | [5] 38 µM | [6] 28.5 µM | [7] 15.5 µM | [9] 35.1 µM | [10] 13.5 µM
inactive: [2] | [3] | [8]

CCOS(=O)(=O)OCC
inactive: [1] | [2] | [3] | [4] | [5] | [6] | [7] | [8] | [9] | [10]

ClC1=C(Cl)C2(Cl)C3C(Cl)C(Cl)CC3C1(Cl)C2(Cl)Cl (configuration not stated)
inactive: [3] | [5] | [8]
active: [1] 33.9 µM | [2] 24.1 µM | [4] 7.58 µM | [6] 25.4 µM | [7] 6.06 µM | [10] 6.97 µM

COP(=O)(O)OC
inactive: [1] | [2] | [3] | [4] | [5] | [6] | [7] | [8] | [9] | [10]

CC(Cl)(Cl)C(=O)O
active: [10] 0.148 µM
inactive: [1] | [2] | [3] | [4] | [5] | [6] | [7] | [8] | [9]

c1ccc2c(c1)sc1ccccc12
inactive: [1] | [2] | [3] | [4] | [5] | [6] | [7] | [8] | [9] | [10]

CCOP(=S)(OCC)SCSCC
inactive: [1] | [2] | [3] | [4] | [5] | [6] | [7] | [8] | [9] | [10]

O=C(O)C(F)(OC(F)(F)C(F)(F)C(F)(F)F)C(F)(F)F (configuration not stated)
inactive: [1] | [2] | [3] | [4] | [5] | [6] | [7] | [8] | [9] | [10]
active: [2] 2.48 µM

O=C(O)C=CC(F)(C(F)(F)F)C(F)(F)F
inactive: [1] | [2] | [3] | [4] | [5] | [6] | [7] | [8] | [9] | [10]

O=P1(N(CCCl)CCCl)NCCCO1 (configuration not stated)
inactive: [1] | [2] | [3] | [4] | [5] | [6] | [7] | [8] | [9] | [10]

O=S1(=O)OCC2C(CO1)C1(Cl)C(Cl)=C(Cl)C2(Cl)C1(Cl)Cl (configuration not stated)
inactive: [1] | [4] | [6] | [7] | [8] | [9] | [10]
active: [2] 20 µM | [3] 20.9 µM | [5] 30.1 µM

CCOc1ccc(C(C)(C)COCc2cccc(Oc3ccccc3)c2)cc1
active: [2] 10.7 µM
inactive: [1] | [3] | [4] | [5] | [6] | [7] | [8] | [9] | [10]

CCCCN(CCCC)SN(C)C(=O)Oc1cccc2c1OC(C)(C)C2
active: [1] 33.7 µM | [2] 29.1 µM | [4] 8.12 µM | [6] 13.4 µM | [7] 5.49 µM | [9] 16.2 µM | [10] 6.34 µM
inactive: [3] | [5] | [8]

OCC(F)(F)OC(F)(F)C(F)(F)OC(F)(F)C(F)(F)OC(F)(F)CO
inactive: [1] | [2] | [3] | [5] | [6] | [7]
active: [4] 26.5 µM and 24.2 µM | [7] 14.9 µM | [10] 4.15 µM and 36.9 µM

ClC(Cl)(Cl)c1ccccc1
inactive: [1] | [2] | [3] | [4] | [5] | [6] | [7] | [8] | [10]

c1cc2c3c(cccc3c1)CC2
inactive: [1] | [2] | [3] | [4] | [5] | [6] | [7] | [8] | [10]

c1nc[nH]n1
inactive: [1] | [2] | [3] | [4] | [5] | [6] | [7] | [8] | [10]

CCCN(CCC)c1c([N+](=O)[O-])cc(C(C)C)cc1[N+](=O)[O-]
active: [2] 20 µM | [4] 20 µM | [7] 9.07 µM | [10] 13.3 µM
inactive: [1] | [3] | [5] | [6] | [9]

O=C(O)C(F)(F)OC(F)(F)C(F)(F)OC(F)(F)C(=O)O
inactive: [1] | [2] | [3] | [4] | [5] | [6] | [7] | [8] | [10]

C=CC(=O)OCC(CC)(COC(=O)C=C)COC(=O)C=C
inactive: [2]
active: [1] 2.21 µM | [3] 0.847 µM | [4] 1.71 µM | [5] 1.97 µM | [6] 1.65 µM | [7] 1.03 µM | [8] 1.59 µM | [10] 0.795 µM

CC(C)(C)c1ccccc1OP(=O)(Oc1ccccc1)Oc1ccccc1
active: [1] 5.23 µM | [2] 11.7 µM | [4] 20 µM | [6] 18.7 µM | [7] 2.83 µM | [10] 15.6 µM
inactive: [3] | [5] | [9]

COP(N)(=S)OC
inactive: [1] | [2] | [3] | [4] | [5] | [6] | [7] | [8] | [10]

CCOP(=S)(OCC)SCSc1ccc(Cl)cc1
active: [3] 16.5 µM | [4] 8.28 µM | [6] 1.6 µM
inactive: [1] | [2] | [5] | [7] | [8] | [10]

CC(Cl)CN(C)C (configuration not stated)
inactive: [1] | [2] | [3] | [4] | [6] | [7] | [8] | [10]
active: [5] 0.177 µM

O=C(O)C(F)(F)OC(F)(F)C(F)(F)OC(F)(F)F
inactive: [1] | [2] | [3] | [4] | [5] | [6] | [7] | [9] | [10]

O=[N+]([O-])c1ccccc1
inactive: [1] | [2] | [3] | [4] | [5] | [6] | [7] | [8] | [10]
